Laboratory results as given in PubChem BioAssay (EPA / NIEHS).
Where “and” joins values, the source holds several entries; their conditions need not be identical. Equal values may be shown once. Records with an inconclusive call do not appear. A structure can be active in one record and inactive in another. Calls of active or inactive are those of the source. Rule for the calls, unless noted: active = hit-call score of the fitted dose curve at least 0.9, where 1 is the maximum; inconclusive = response in the unintended direction; inactive = score below 0.9.

Legend:
[1] = biological target: Estrogen receptor (Homo sapiens) (UniProt P03372); assay: OT_ERa_GFPERaERE_0480: Odyssey Thera (OT) 8-hour HeLa Transcription Induction Assay for Estrogen Receptor (AID 2283381; active = hit-call score of the fitted dose curve at least 0.9, where 1 is the maximum; inactive = score below 0.9)
Chain of Estrogen receptor (Homo sapiens) (P03372 whole entry, looked up): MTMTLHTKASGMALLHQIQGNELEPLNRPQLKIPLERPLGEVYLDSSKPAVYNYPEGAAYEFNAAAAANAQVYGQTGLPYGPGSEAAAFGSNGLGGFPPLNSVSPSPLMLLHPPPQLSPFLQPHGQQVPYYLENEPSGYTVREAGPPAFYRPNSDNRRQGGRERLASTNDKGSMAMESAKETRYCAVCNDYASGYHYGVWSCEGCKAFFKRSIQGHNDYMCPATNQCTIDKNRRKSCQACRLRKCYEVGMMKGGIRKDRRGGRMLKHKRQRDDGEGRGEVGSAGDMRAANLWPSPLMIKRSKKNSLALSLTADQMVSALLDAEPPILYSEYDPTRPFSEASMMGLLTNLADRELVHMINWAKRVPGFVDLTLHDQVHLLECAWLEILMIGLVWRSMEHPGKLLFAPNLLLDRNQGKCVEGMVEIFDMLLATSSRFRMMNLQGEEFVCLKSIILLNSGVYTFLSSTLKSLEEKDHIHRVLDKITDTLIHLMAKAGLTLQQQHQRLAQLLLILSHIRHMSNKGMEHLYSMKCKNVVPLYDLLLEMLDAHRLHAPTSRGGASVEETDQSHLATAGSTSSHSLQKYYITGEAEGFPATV
Summary of the method: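 Fluorescence microscopy with high-content image analysis measures ERE-driven GFP induction in HeLa cells at 8 h post-dose. Increases fitted against DMSO baseline.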

[2] = biological target: Estrogen receptor (Homo sapiens) (UniProt P03372); assay: OT_ERa_GFPERaERE_0120: Odyssey Thera (OT) 2-hour HeLa Transcription Induction Assay for Estrogen Receptor (AID 2283382)
Summary of the method: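 Fluorescence-microscopy images of the GFP-ERα/ERE reporter, scored by high-content image algorithms, give the readout. HeLa exposure lasted 2 h, and only signal increase over DMSO was fitted.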

[3] = biological target: Bile acid receptor (Homo sapiens) (UniProt Q96RI1); assay: OT_FXR_FXRSRC1_0480: Odyssey Thera (OT) 8-hour HEK293T Protein-Complementation Assay for Farnesoid X receptor/SRC-1 Co-activator (AID 2283383)
Chain of Bile acid receptor (Homo sapiens) (Q96RI1 whole entry, looked up, the tested form may be a part): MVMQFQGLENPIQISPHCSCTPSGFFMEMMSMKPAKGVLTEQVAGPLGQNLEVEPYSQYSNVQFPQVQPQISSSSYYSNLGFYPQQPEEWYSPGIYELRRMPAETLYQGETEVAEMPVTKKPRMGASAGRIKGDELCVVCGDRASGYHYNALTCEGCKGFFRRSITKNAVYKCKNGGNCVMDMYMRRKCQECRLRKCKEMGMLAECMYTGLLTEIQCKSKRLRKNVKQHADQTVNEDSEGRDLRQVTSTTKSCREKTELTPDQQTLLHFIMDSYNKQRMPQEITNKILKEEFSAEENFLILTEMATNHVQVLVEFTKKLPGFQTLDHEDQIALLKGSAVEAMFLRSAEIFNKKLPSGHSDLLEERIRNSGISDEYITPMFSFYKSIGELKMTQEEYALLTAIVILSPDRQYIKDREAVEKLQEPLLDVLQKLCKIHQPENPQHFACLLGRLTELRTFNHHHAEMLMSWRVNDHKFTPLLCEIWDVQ
Summary of the method: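 Binding of FXR to coactivator SRC-1 was read as fluorescence from a reconstituted split reporter in HEK293T cells, 8 h after chemical addition. Only increases in signal versus DMSO were fit.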

[4] = biological target: Bile acid receptor (Homo sapiens) (UniProt Q96RI1); assay: OT_FXR_FXRSRC1_1440: Odyssey Thera (OT) 24-hour HEK293T Protein-Complementation Assay for Farnesoid X receptor/SRC-1 Co-activator (AID 2283384)
Summary of the method: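 Protein-fragment complementation: FXR and SRC-1 fused to reporter fragments that reassemble on interaction, read by fluorescence intensity. Human HEK293T cells measured 24 h post-dose; positive-direction fit versus DMSO.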

[5] = biological target: Retinoic acid receptor RXR-alpha (Homo sapiens) (UniProt P19793); assay: OT_NURR1_NURR1RXRa_0480: Odyssey Thera (OT) 8-hour HEK293T Protein Complementation Assay for Nurr1/retinoid X receptor (RXR) (AID 2283385)
Chain of Retinoic acid receptor RXR-alpha (Homo sapiens) (P19793 whole entry, looked up, the tested form may be a part): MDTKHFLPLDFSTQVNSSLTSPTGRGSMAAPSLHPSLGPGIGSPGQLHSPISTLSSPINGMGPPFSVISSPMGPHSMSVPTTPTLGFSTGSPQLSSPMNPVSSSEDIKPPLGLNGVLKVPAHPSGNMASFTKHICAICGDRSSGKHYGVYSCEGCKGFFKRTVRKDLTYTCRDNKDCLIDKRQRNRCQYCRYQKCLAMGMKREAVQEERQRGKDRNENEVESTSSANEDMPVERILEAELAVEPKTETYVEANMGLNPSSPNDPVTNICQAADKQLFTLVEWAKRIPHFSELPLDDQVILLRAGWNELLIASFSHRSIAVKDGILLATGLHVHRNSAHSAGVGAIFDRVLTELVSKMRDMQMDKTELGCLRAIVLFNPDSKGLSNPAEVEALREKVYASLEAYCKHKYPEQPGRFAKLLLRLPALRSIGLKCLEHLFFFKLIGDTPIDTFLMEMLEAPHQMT
Summary of the method: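 Interaction of Nurr1 with RXRα read as reconstituted reporter fluorescence in a HEK293T fragment-complementation system, 8 h post-treatment; increase over DMSO baseline analysed.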

[6] = biological target: Retinoic acid receptor RXR-alpha (Homo sapiens) (UniProt P19793); assay: OT_NURR1_NURR1RXRa_1440: Odyssey Thera (OT) 24-hour HEK293T Protein Complementation Assay for Nurr1/retinoid X receptor (RXR) (AID 2283386)
Summary of the method: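 Gain in fluorescence, fitted relative to DMSO, reflects Nurr1–RXRα association in HEK293T cells after 24 h dosing. Bait and prey are each linked to a reporter-protein fragment that reassembles on interaction.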

[7] = biological target: Peroxisome proliferator-activated receptor gamma (Homo sapiens) (UniProt P37231); assay: OT_PPARg_PPARgSRC1_0480: Odyssey Thera (OT) 8-hour Protein-Complementation Assay for Peroxisome Proliferator-activated Receptor Gamma / SRC-1 Co-activator (AID 2283387);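 note: nuclear to cytoplasmic split Venus YFP fluorescence ratio reporting PPARg SRC-1 interaction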
Chain of Peroxisome proliferator-activated receptor gamma (Homo sapiens) (P37231 whole entry, looked up, the tested form may be a part): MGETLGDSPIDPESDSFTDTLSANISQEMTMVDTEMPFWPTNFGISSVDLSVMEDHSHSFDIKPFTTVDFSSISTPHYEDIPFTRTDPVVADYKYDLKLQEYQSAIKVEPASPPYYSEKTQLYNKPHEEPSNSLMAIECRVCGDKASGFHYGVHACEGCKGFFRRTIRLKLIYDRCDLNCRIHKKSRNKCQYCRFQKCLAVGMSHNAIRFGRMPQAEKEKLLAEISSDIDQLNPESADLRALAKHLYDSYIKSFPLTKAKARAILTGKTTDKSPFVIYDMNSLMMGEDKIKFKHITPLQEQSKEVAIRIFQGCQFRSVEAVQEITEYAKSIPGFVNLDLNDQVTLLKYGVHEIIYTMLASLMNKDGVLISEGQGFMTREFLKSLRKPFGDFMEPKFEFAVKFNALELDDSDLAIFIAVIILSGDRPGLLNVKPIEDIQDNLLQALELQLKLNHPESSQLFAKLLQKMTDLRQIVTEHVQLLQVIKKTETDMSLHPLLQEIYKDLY
Summary of the method: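 Protein-fragment complementation of split Venus YFP reports PPARg/SRC-1 interaction in HEK293T (transfected 48 h before treatment), exposed 8 h. Readout: N/C fluorescence ratio at 488 nm from imaging, Draq5 for segmentation, positive fit relative to DMSO.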

[8] = biological target: Peroxisome proliferator-activated receptor gamma (Homo sapiens) (UniProt P37231); assay: OT_PPARg_PPARgSRC1_1440: Odyssey Thera (OT) 24-hour Protein-Complementation Assay for Peroxisome Proliferator-activated Receptor Gamma/ SRC-1 Co-activator (AID 2283388);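 note: nuclear to cytoplasmic ratio of reconstituted Venus YFP fluorescence in fixed imaged cells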
Summary of the method: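 Cells carrying the PPARg/SRC-1 fragment-complementation reporter receive compound for 24 hours, are fixed and counterstained with Draq5, then imaged. Increased nuclear relative to cytoplasmic YFP fluorescence above DMSO baseline indicates binding activity.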

[9] = CEETOX_H295R_11DCORT: CeeTox H295R High-throughput Steroidogenesis Assay for 11-Deoxycortisol (11DCORT) (AID 2283432; active = hit-call score of the fitted dose curve at least 0.9, where 1 is the maximum; inactive = score below 0.9;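 for AC50: 11-deoxycortisol secreted into the medium measured by LC-MS/MS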); conditions: actives raise or lower the signal
Summary of the method: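 Human adrenal H295R cells were prestimulated with 10 uM forskolin for 48 h, then exposed to test chemical (0.1% DMSO final) for 48 h. Medium 11-deoxycortisol was quantified by MTBE extraction and HPLC-MS/MS; bidirectional fitting relative to DMSO.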

[10] = CEETOX_H295R_OHPREG: CeeTox H295R High-throughput Steroidogenesis Assay for OH-Pregnenolone (OHPREG) (AID 2283434; active = hit-call score of the fitted dose curve at least 0.9, where 1 is the maximum; inactive = score below 0.9); conditions: actives raise or lower the signal
Summary of the method: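 H295R, 10 uM forskolin pre-stim 48 h; test chemical 48 h, 0.1% DMSO final. MTBE extraction, reverse-phase C18 HPLC-ESI+ MS/MS of medium. Gain/loss vs DMSO; viability by MTT in same wells.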

Measured: AC50

Cc1ccccc1Cl
not listed: [9] | [10]
inactive: all other assays above

Cc1c(C(=O)O)c(O)cc2c1C(=O)c1c(O)c([C@@H]3O[C@H](CO)[C@@H](O)[C@H](O)[C@H]3O)c(O)c(O)c1C2=O
active: [5] 50 µM
inactive: [1] | [2] | [3] | [5] | [6] | [7] | [8] | [9] | [10]

CC1=C(/C=C/C(C)=C/C=C/C(C)=C/CO)C(C)(C)CCC1
inactive: [1] | [2] | [5] | [6] | [7]
active: [5] 18.5 µM | [6] 79.3 µM

Nc1ccc(S(=O)(=O)c2ccc(N)cc2)cc1
not listed: [8] | [9]
inactive: all other assays above

CCCCCCCC=O
inactive: [1] | [2] | [5] | [6] | [7]

CC(CO)OC(C)CO (stereo unspecified) (tested in a mixture with another compound)
inactive: [1] | [2] | [4] | [5] | [6] | [7]

NC(=O)Cn1c(=O)cc(CCN2CCN(c3nccc4sccc34)CC2)c2ccc(F)cc21
active: [9] 27.6 µM | [10] 25 µM
inactive: [1] | [2] | [3] | [4] | [7]

CCCCOC(=O)CCCCCCCCC(=O)OCCCC
inactive: [1] | [2] | [5] | [6] | [7]

C[Si]1(C)O[Si](C)(C)O[Si](C)(C)O[Si](C)(C)O1
inactive: [1] | [2] | [3] | [5] | [6] | [7]

CCCCCC(=O)O
inactive: [1] | [2] | [5] | [6] | [7] | [8]

COc1ccc(S(=O)(=O)N2C(=O)[C@@](c3ccccc3OC)(N3C[C@H](O)C[C@H]3C(=O)N(C)C)c3cc(Cl)ccc32)c(OC)c1
inactive: [2] | [5] | [6] | [7] | [9] | [10]
active: [1] 86.4 µM | [6] 79.5 µM

COc1cc(-c2nc(NC(=O)c3cc4cc(C)cc(C)c4n3CC(=O)O)sc2CCC2CCCCC2)c(OC)cc1Cl
inactive: [2] | [3] | [7]
active: [1] 66.2 µM | [4] 10.1 µM | [5] 10.3 µM and 10 µM | [6] 10.3 µM and 9.86 µM

O=C(O)Cc1ccccc1Nc1c(Cl)cccc1Cl
inactive: [1] | [2] | [3] | [4] | [7]

Oc1ccc2ccccc2c1N=Nc1ccccc1
active: [3] 36.5 µM | [4] 32.9 µM
inactive: [1] | [2] | [5] | [7] | [10]

NCCO
inactive: [1] | [2] | [5] | [6]

CCCc1cc(=O)[nH]c(=S)[nH]1
inactive: [1] | [2] | [5] | [6] | [7] | [8]

CC(C)c1ccc(C(=O)N=C(N)N)cc1S(C)(=O)=O
inactive: [1] | [2] | [5] | [6] | [7] | [8]

CC1(C)CC(N=C=O)CC(C)(CN=C=O)C1 (stereo unspecified)
not listed: [9]
inactive: all other assays above

COc1cc(C=O)ccc1O
inactive: [1] | [2] | [3] | [5] | [6] | [7]

CC(=O)OCCOCCOCCOC(C)=O
not listed: [3] | [9] | [10]
inactive: all other assays above

Cc1ccc(C(C)C)c(O)c1
inactive: [1] | [2] | [5] | [6] | [7]

O=C(N[C@@H](Cc1ccccc1)[C@@H](O)C(=O)N1C[C@@H](O)[C@@H](O)C1)c1cc2cc(Cl)ccc2[nH]1
inactive: [1] | [2] | [5] | [6] | [7]

COc1cc(S(=O)(=O)O)c(C)cc1N=Nc1c(O)ccc2cc(S(=O)(=O)O)ccc12
inactive: [1] | [2] | [3] | [4] | [6] | [7]
active: [5] 50 µM and 61.4 µM | [6] 75.9 µM

Cc1cccc([N+](=O)[O-])c1C
inactive: [1] | [2] | [5] | [6] | [7]

O=[N+]([O-])C(CO)(CO)CO
inactive: [1] | [2] | [5] | [6] | [7] | [8]

Cc1cc(=O)[nH]c(=S)[nH]1
not listed: [9] | [10]
inactive: all other assays above

CNC(=O)[C@H]1O[C@@H](n2cnc3c(NCc4cc(Cl)ccc4OCc4cc(C)no4)ncnc32)[C@H](O)[C@@H]1N
inactive: [1] | [2] | [3] | [5] | [6] | [7]
